From PubChem BioAssay
A number with no mark means an inactive call. Where a call stands in place of a potency, no number is given. For some of these results: Potency and affinity values are given separately. The source made the active and inactive calls. Unless noted, no rule for the calls is given here.

Legend:
[1] = antimalarial activity against Dd2 strain (AID 2302;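 active = growth inhibition above 50% at the single 2 µM test dose, taken to imply half-maximal potency below 2 µM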); details: P. falciparum Dd2 in RBCs, LDH growth readout, 72 h; at 2 µM; stronger effect = higher value
[2] = human hepatoma cell viability loss – ATP luminescence, cytotoxicity control for P. falciparum antimalarial project, primary screen (AID 2303;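 active = inhibition above 50%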); details: HepG2 viability, 24-48 h, at 10 µM, stronger effect = higher value
[3] = molecular target: L-lactate dehydrogenase (Plasmodium falciparum (isolate CDC / Honduras)) (UniProt Q27743); assay: PfLDH activity inhibition – cell lysate, 3D7 strain, counter-screen for P. falciparum growth inhibition project (AID 2304); details: P. falciparum 3D7 crude extract, LDH APAD/NBT absorbance; at 2 µM; stronger effect = higher value
[4] = inhibition of 3D7 malaria parasite growth – strain 3D7 (AID 2306); details: P. falciparum 3D7 erythrocytic growth, LDH absorbance, 72 h; at 2 µM; stronger effect = higher value
[5] = molecular target: Calcium-dependent protein kinase 1 (Plasmodium falciparum (isolate 3D7)) (UniProt P62344); assay: PfCDPK1 kinase inhibitors, biochemical, TCAMS library (AID 1159585; cut-off not given, nearly all actives have IC50 up to about 0.98 µM;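 also: inhibitors leave more ATP so luminescence rises with inhibition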); details: recombinant PfCDPK1, Kinase-Glo ATP depletion luminescence
[6] = molecular target: Plasmodium falciparum protein kinase 6 (PK6, PF3D7_1337100) (UniProt Q8IDW1); assay: PfPK6 kinase inhibitors, biochemical, TCAMS library (AID 1159586); details: recombinant PfPK6, Kinase-Glo ATP depletion luminescence
[7] = molecular target: Protein kinase 7 (PK7), Plasmodium falciparum 3D7 (PF3D7_0213400) (UniProt Q7YTF7); assay: inhibition of Plasmodium PK7 catalytic activity – biochemical, TCAMS antimalarial set, Kinase-Glo luminescence (AID 1159587); details: recombinant PfPK7, Kinase-Glo ATP depletion luminescence
[8] = molecular target: Calcium-dependent protein kinase 4 (Plasmodium falciparum (isolate 3D7)) (UniProt Q8IBS5); assay: PfCDPK4 kinase inhibitors, biochemical, TCAMS library (AID 1159588; cut-off not given, nearly all actives have IC50 up to about 0.91 µM); details: recombinant PfCDPK4, Kinase-Glo ATP depletion luminescence
Sequence of Calcium-dependent protein kinase 4 (Plasmodium falciparum (isolate 3D7)) (Q8IBS5 whole entry, looked up): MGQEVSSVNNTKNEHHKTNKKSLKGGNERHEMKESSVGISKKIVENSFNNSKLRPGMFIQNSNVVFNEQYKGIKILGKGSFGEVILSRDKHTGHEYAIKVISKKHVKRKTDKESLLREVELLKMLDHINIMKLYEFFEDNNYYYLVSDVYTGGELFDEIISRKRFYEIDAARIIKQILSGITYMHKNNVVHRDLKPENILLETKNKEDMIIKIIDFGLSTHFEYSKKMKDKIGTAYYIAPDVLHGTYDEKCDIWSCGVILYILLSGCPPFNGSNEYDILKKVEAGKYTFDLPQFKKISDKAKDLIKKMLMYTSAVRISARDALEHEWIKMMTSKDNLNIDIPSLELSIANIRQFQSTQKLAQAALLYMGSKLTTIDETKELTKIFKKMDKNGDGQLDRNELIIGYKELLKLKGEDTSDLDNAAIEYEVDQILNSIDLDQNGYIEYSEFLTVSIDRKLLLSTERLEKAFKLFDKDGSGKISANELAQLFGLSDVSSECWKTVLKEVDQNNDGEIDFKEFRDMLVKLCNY

Sequence of Calcium-dependent protein kinase 1 (Plasmodium falciparum (isolate 3D7)) (P62344 whole entry, looked up): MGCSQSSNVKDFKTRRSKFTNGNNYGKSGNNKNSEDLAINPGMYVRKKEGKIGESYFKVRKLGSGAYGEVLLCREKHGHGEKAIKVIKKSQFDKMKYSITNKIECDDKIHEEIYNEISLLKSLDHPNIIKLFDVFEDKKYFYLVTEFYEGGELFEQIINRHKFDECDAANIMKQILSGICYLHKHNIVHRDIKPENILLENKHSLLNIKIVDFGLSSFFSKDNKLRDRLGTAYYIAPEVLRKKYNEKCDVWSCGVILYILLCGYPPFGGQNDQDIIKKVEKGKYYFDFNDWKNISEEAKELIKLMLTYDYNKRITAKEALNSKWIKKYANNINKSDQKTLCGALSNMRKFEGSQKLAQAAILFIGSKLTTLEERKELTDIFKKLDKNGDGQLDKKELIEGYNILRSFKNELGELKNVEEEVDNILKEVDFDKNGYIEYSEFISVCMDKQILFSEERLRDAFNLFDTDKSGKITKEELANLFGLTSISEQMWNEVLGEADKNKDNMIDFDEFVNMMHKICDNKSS
Sequence of L-lactate dehydrogenase (Plasmodium falciparum (isolate CDC / Honduras)) (Q27743 whole entry, looked up): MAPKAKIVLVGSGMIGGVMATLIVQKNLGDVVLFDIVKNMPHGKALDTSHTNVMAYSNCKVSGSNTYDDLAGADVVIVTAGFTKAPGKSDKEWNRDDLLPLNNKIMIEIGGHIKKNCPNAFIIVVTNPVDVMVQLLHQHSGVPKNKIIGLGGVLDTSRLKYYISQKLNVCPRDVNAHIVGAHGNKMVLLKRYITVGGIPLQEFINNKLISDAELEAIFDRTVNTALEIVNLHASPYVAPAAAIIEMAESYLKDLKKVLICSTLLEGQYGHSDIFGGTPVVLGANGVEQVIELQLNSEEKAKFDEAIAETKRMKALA
Sequence of Plasmodium falciparum protein kinase 6 (PK6, PF3D7_1337100) (Q8IDW1 1-305): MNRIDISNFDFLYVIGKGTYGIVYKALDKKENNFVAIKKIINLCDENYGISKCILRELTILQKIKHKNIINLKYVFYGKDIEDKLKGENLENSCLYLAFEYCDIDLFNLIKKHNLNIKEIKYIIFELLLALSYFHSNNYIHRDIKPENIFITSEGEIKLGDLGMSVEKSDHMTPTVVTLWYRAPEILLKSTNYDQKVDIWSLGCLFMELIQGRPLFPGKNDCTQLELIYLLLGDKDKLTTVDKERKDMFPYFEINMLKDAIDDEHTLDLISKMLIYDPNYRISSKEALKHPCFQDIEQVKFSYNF
Sequence of Protein kinase 7 (PK7), Plasmodium falciparum 3D7 (PF3D7_0213400) (Q7YTF7 1-343): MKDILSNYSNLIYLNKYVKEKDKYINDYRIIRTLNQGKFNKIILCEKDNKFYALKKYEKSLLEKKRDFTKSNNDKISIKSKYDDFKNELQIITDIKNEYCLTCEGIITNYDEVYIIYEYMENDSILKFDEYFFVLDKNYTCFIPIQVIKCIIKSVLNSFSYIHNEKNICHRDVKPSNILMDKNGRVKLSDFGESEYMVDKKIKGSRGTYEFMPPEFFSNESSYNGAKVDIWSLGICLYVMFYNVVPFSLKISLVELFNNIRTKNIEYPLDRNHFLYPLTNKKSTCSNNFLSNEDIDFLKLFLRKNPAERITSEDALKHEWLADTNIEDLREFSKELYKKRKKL

Row | Compound | growth inhibition [1] | inhibition [2] | inhibition [3] | growth inhibition [4] | outcome [5] | outcome [6] | outcome [7] | outcome [8]
1 | COc1ccc2nccc(NCC3(O)CCN(CC(O)c4ccc5c(c4)NC(=O)CS5)CC3)c2n1 (stereo not given) | 3% | 3% | 2% | 100% (active) | inactive | inactive | inactive | inactive
2 | CN(c1ccc(C(=O)N[C@@H](CCC(=O)O)C(=O)O)cc1)S(=O)(=O)c1ccc2nc(N)[nH]c(=O)c2c1 | 3% | 16% | 2% | 97% (active) | inactive | inactive | inactive | inactive
3 | O=C(/C=C/c1ccc(Cl)c(Cl)c1)NCCCCCCN1CCCN(C(=O)Nc2cc(F)cc(F)c2)CC1 | -1% | 25% | -6% | 99% (active) | inactive | inactive | inactive | inactive
4 | CCCCCCc1cc(Oc2c(I)cc(C[C@H](N)C(=O)O)cc2I)ccc1O | -5% | -2% | -1% | 97% (active) | inactive | inactive | inactive | inactive
5 | O=c1cc(NCCCNCc2cc3ccc(Br)cc3s2)[nH]c2ccccc12 | 8% | 18% | -2% | 92% (active) | inactive | inactive | inactive | inactive
6 | CC(C)Oc1cccc(-c2ccc(C(=O)NCC3CCCN(Cc4cccc(C(F)(F)F)c4)C3)s2)c1 (stereo not given) | 28% | 10% | -2% | 91% (active) | inactive | inactive | inactive | inactive
7 | CC(C)COc1ccc(Cl)cc1Cc1ccc(-c2nc3ccc(Cl)cc3[nH]2)o1 | 96% (active) | 19% | -1% | 97% (active) | inactive | inactive | inactive | inactive
8 | COC(=O)c1ccc(CCCNCC(O)c2cccc(C(F)(F)F)c2)cc1 (stereo not given) | 88% (active) | 0% | 4% | 97% (active) | inactive | inactive | inactive | inactive
9 | CC(C)NC(C)(C)CN(Cc1ccc(-c2ccc(C(F)(F)F)cc2)cc1)C(=O)Cn1c(CCc2cccc(F)c2F)nc(=O)c2ccccc21 | 68% (active) | 44% | 3% | 94% (active) | inactive | inactive | inactive | inactive
10 | COc1ccc(Oc2cnc(N)nc2N)c(C(C)C)c1 | -2% | 58% (active) | 4% | 97% (active) | inactive | inactive | inactive | inactive
11 | Cc1cc(NN=Cc2ccccc2F)c2cc(F)ccc2n1 | 97% (active) | 9% | -5% | 101% (active) | inactive | inactive | inactive | inactive
12 | Cc1cc2cc(NC(=O)Nc3ccnc4ccccc34)ccc2n1C | 33% | 17% | 4% | 90% (active) | inactive | inactive | inactive | inactive
13 | CN1CCCN(Cc2cccc(-c3ccc(NC(=O)c4ccc(Cl)cc4)cc3)c2)CC1 | 35% | 31% | -5% | 97% (active) | inactive | inactive | inactive | inactive
14 | COc1ccc2ccccc2c1CON1C(N)=NC(N)=NC1(C)C | 5% | 25% | -7% | 94% (active) | inactive | inactive | inactive | inactive
15 | O=C(CC1NC(=O)c2ccccc21)Nc1ccc(-c2cccc(-c3nc4ccc(C(F)(F)F)cc4[nH]3)c2)cc1 (stereo not given) | 36% | 69% (active) | -4% | 95% (active) | inactive | inactive | inactive | inactive
16 | CC(=O)c1ccc2cc(C(=O)NC3CCC(CCN4CCc5ccc(-c6noc(C)n6)cc5CC4)CC3)[nH]c2c1 (stereo not given) | 45% | 28% | 0% | 81% (active) | inactive | inactive | inactive | inactive
17 | CC(C)NCc1cccc(-c2ccc(-c3nc4ccc(C(F)(F)F)cc4[nH]3)cc2)c1 | 96% (active) | 7% | -6% | 99% (active) | inactive | inactive | inactive | inactive
18 | COc1ccc(CNCc2cccc(-c3ccc(-c4nc5ccccc5[nH]4)s3)c2)cc1 | 52% (active) | 14% | 0% | 90% (active) | inactive | inactive | inactive | inactive
19 | Cc1cc(N[C@@H](Cc2ccccc2)C(=O)NCc2cccc(F)c2)nc(NCCc2ccc(F)cc2)n1 | 69% (active) | 0% | -2% | 99% (active) | inactive | inactive | inactive | inactive
20 | COc1cccc(-c2nc3c(N4CCN(c5ccncc5)CC4)cccc3n2CC2CCCCCN2)n1 (stereo not given) | 31% | 12% | 3% | 91% (active) | inactive | inactive | inactive | inactive
